The record followed here is PubChem BioAssay (NCATS).

Results filed as inconclusive are left out. A call without a number means that no potency is given here. Calls of active or inactive are those of the source. Calls come from the whole dose curve; as a rule, active = well fitted curve in the direction sought with a large enough effect; inconclusive = small, poorly fitted or top-dose-only effect, or another doubt; inactive = no such curve, though single readings can be large; an effect the other way counts as inactive or inconclusive.

Test [1] addresses Aldehyde dehydrogenase, mitochondrial (Homo sapiens) (UniProt P05091). The test is described as follows: qHTS for Inhibitors of the Aldehyde Dehydrogenase Family (ALDH2) Primary screen (AID 2061308). Note: nearly all actives have a fitted effect of over 55% in size.
In test [2] the target is Retinaldehyde dehydrogenase 3 (Homo sapiens) (UniProt P47895). The test is described as follows: qHTS for Inhibitors of the Aldehyde Dehydrogenase Family (ALDH1A3) Primary screen (AID 2061315).

Turning to `Cc1cc2c(s1)c1cnn(Cc3cccc(F)c3F)c(=O)c1n2C`, the Potency entry in test [1] and in test [2] was “inactive” each time.

Regarding `COc1cc(NS(=O)(=O)c2ccc(C)cc2)cc(C(=O)Nc2nc(-c3ccccc3)cs2)c1`, the Potency result in test [1] and in test [2] was “inactive” each time.

Consider `O=C(CN1C(=O)N/C(=C\c2cccn2-c2cccc(C(=O)O)c2)C1=O)Nc1cccc(F)c1`, for which the Potency entry in test [1] and in test [2] was “inactive” each time.

In the case of `O=C1CCc2cc(S(=O)(=O)Nc3ccc(Cl)c(Cl)c3)ccc2N1`, the Potency result in test [1] and in test [2] was “inactive” in each case.

In the case of `Cc1ccc(-c2cc(C(=O)Nc3ccc(S(=O)(=O)NCc4nccs4)cc3)c3ccccc3n2)cc1C`, the Potency result in test [1] and in test [2] was “inactive” in each case.

Regarding `c1c[nH]c(CNc2ncnc3ccc(-c4ccc5c(c4)OCO5)cc23)n1`, the Potency entry in test [1] and in test [2] was “inactive” each time.

With `COc1ccc2nc(-c3ccccc3OC)sc2c1`, the Potency entry in test [1] and in test [2] was “inactive” in each case.

Take `COc1cccc(C)c1NC(=O)C(OC(=O)CNC(=O)c1ccccc1)c1ccccc1` (stereo not given): the Potency result in test [1] and in test [2] was “inactive” each time.

For the compound `CCCCN(C)C(=O)Cn1nc(-c2ccc(C(C)(C)C)cc2)ccc1=O`, the Potency result in test [1] and in test [2] was “inactive” in each case.

`Cc1cc(C)n2ncc(C(=O)Nc3cc(Cl)cc(Cl)c3)c2n1`: the Potency entry in test [1] and in test [2] was “inactive” each time.

`COc1cc(OC)cc(-c2ccc3c(-c4ccc(F)cc4)[nH]nc3n2)c1`: the Potency result in test [1] and in test [2] was “inactive” each time.

In the case of `O=S(=O)(NC1CCN(S(=O)(=O)c2c(F)cccc2F)C1)c1ccc2c(c1)OCCO2` (stereo not given), the Potency result in test [1] and in test [2] was “inactive” in each case.

Regarding `COC(=O)c1ccccc1NC(=O)c1ccccc1OC(F)F`, the Potency entry in test [1] and in test [2] was “inactive” throughout.

As for `CC(C)(C)n1nc(Cc2cccc([N+](=O)[O-])c2)c2c(N)ncnc21`, the Potency entry in test [1] and in test [2] was “inactive” throughout.

As to `O=C1CCCC2=C1C(c1[nH]ncc1Cl)N=C(Nc1nc3c(Cl)cccc3o1)N2` (stereo not given), the Potency result in test [1] and in test [2] was “inactive” each time.
